Test results published in PubChem BioAssay AID1159580 (chemical genetic matrix, 2015).
Values joined by “and” are separate entries in the source; they are usually repeats but may differ in a detail not shown here. Equal values may be shown once. The whole screen tested about 5,500 compounds, of which about 2,000 (36%) were called active. Inconclusive results (about 18%) are left out. Cut-off read from the data, not from the text of the source: active = normalized growth mostly below about 0.91 (no sharp cut-off); inconclusive = no clear call, values can overlap the other calls; inactive = mostly above about 0.92. The list shows a part of the results.

Test: chemical genetic growth profiling, strain panel (AID 1159580);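 note: tested at 20 µM; growth read once vehicle control cultures reached saturation at 30 °C; 1 = growth at the plate median or of vehicle wells; lower values mean less growth of the strain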
Details: S. cerevisiae deletion strains, growth OD

Measured: normalized growth

C[C@@H]1CC[C@@]2(OC1)O[C@H]1CC3C4CC[C@H]5C[C@@H](O)CC[C@]5(C)C4CC[C@]3(C)[C@H]1[C@@H]2C (stereo not given in full)
inactive: locus YAL013W, strain DEP1, stronger effect = lower value 0.985 | locus YAL021C, strain ccr4, stronger effect = lower value 1.02 | locus YAL026C, strain drs2, stronger effect = lower value 1.01 | locus YAL030W, strain snc1, stronger effect = lower value 0.994 | locus YBL061C, strain skt5, stronger effect = lower value 1 | locus YBR009C, strain hhf1, stronger effect = lower value 0.99 | locus YBR021W, strain FUR4, stronger effect = lower value 1.11 | locus YBR023C, strain chs3, stronger effect = lower value 1 | locus YBR171W, strain sec66, stronger effect = lower value 0.994 | locus YBR229C, strain ROT2, stronger effect = lower value 0.988 | locus YBR231C, strain swc5, stronger effect = lower value 0.988 | locus YBR279W, strain paf1, stronger effect = lower value 0.996 | locus YCL011C, strain gbp2, stronger effect = lower value 0.994 | locus YCL016C, strain dcc1, stronger effect = lower value 0.998 | locus YCL029C, strain bik1, stronger effect = lower value 0.978 | locus YCL061C, strain MRC1, stronger effect = lower value 0.987 | locus YCL069W, strain vba3, stronger effect = lower value 1 | locus YCR088W, strain abp1, stronger effect = lower value 0.986 | locus YDL005C, strain med2, stronger effect = lower value 0.999 | locus YDL035C, strain GPR1, stronger effect = lower value 1.02 | locus YDL040C, strain nat1, stronger effect = lower value 0.998 | locus YDL074C, strain BRE1, stronger effect = lower value 1 | locus YDL101C, strain DUN1, stronger effect = lower value 0.983 | locus YDL134C, strain PPH21, stronger effect = lower value 0.972 | locus YDL185W, strain tfp1, stronger effect = lower value 0.954 | locus YDL192W, strain arf1, stronger effect = lower value 0.978 | locus YDR001C, strain nth1, stronger effect = lower value 0.997 | locus YDR069C, strain doa4, stronger effect = lower value 0.993 | locus YDR101C, strain arx1, stronger effect = lower value 1.01 | locus YDR137W, strain rgp1, stronger effect = lower value 1 | locus YDR159W, strain sac3, stronger effect = lower value 1 | locus YDR162C, strain NBP2, stronger effect = lower value 0.994 | locus YDR195W, strain ref2 0.989 | locus YDR297W, strain sur2, stronger effect = lower value 0.988 | locus YDR318W, strain mcm21, stronger effect = lower value 0.977 | locus YDR334W, strain swr1, stronger effect = lower value 0.993 | locus YDR335W, strain msn5, stronger effect = lower value 0.996 | locus YDR388W, stronger effect = lower value 0.981 | locus YDR392W, strain spt3, stronger effect = lower value 0.981 | locus YDR502C, strain sam2, stronger effect = lower value 0.992 | locus YEL003W, strain gim4, stronger effect = lower value 0.994 | locus YEL037C, strain rad23, stronger effect = lower value 0.989 | locus YEL061C, strain CIN8 (second series), stronger effect = lower value 0.992 | locus YER015W, strain faa2, stronger effect = lower value 0.996 | locus YER016W, strain bim1, stronger effect = lower value 0.998 | locus YER110C, stronger effect = lower value 0.969 | locus YER111C, strain swi4, stronger effect = lower value 0.994 | locus YER155C, strain BEM2 (second series), stronger effect = lower value 0.977 | locus YER155C, strain BEM2, stronger effect = lower value 0.999 | locus YER167W, strain BCK2, stronger effect = lower value 0.997 | locus YFR010W, strain ubp6, stronger effect = lower value 1 | locus YGL078C, strain dbp3, stronger effect = lower value 0.956 | locus YGL086W, strain mad1, stronger effect = lower value 0.993 | locus YGL167C, strain pmr1, stronger effect = lower value 0.999 | locus YGL173C, strain kem1, stronger effect = lower value 0.998 | locus YGL227W, strain vid30, stronger effect = lower value 0.987 | locus YGL240W, strain doc1, stronger effect = lower value 1.01 | locus YGL248W, strain PDE1, stronger effect = lower value 0.988 | locus YGL253W, strain hxk2, stronger effect = lower value 1 | locus YGR135W, strain pre9, stronger effect = lower value 0.941 | locus YGR252W, strain gcn5, stronger effect = lower value 1 | locus YHR013C, strain ard1, stronger effect = lower value 0.988 | locus YHR027C, strain rpn1, stronger effect = lower value 0.992 | locus YHR030C, strain SLT2, stronger effect = lower value 0.985 and 1 | locus YHR079C, strain IRE1 (second series), stronger effect = lower value 0.987 | locus YHR079C, strain IRE1, stronger effect = lower value 0.993 | locus YHR094C, strain hxt1, stronger effect = lower value 0.97 | locus YHR129C, strain ARP1, stronger effect = lower value 0.991 | locus YHR142W, strain chs7, stronger effect = lower value 1.03 | locus YHR200W, strain rpn10, stronger effect = lower value 0.997 | locus YIL066C, strain RNR3, stronger effect = lower value 1 | locus YIL073C, strain SPO22, stronger effect = lower value 0.892 | locus YIL125W, strain kgd1, stronger effect = lower value 0.979 | locus YIR030C, strain dcg1, stronger effect = lower value 0.977 | locus YJL092W, strain hpr5, stronger effect = lower value 0.99 | locus YJL095W, strain BCK1 (second series), stronger effect = lower value 0.989 | locus YJL095W, strain BCK1, stronger effect = lower value 0.979 and 0.99 | locus YJL115W, strain asf1, stronger effect = lower value 0.976 | locus YJL129C, strain trk1, stronger effect = lower value 0.977 | locus YJL134W, strain LCB3, stronger effect = lower value 0.993 | locus YJL154C, strain vps35, stronger effect = lower value 0.99 | locus YJL164C, strain tpk1, stronger effect = lower value 0.996 | locus YJL166W, strain qcr8, stronger effect = lower value 0.989 | locus YJL168C, strain set2, stronger effect = lower value 0.977 | locus YJL187C, strain SWE1 (second series), stronger effect = lower value 0.977
